High-throughput results as filed in PubChem.
This is one part of a sample in which hits are shown more often than they occur.
nsP2pro primary = blocks chikungunya virus nsP2 protease peptide cleavage; Q8JUX6; FRET peptide cleavage, nsP2pro, fluorescence 1 h; Potency, µM (titrated, usually from 24.9 µM), inactives show top-dose activity change, negative = inhibition, actives largely listed as inhibitors; 31,000 compounds, 1.1% hits; note: nearly all actives have a fitted effect of over 60% in size
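Recombinant nsP2pro (150 nM) was preincubated with compound 15 min at room temperature in 10 mM Tris-HCl pH 8.0, 0.01% Tween 20. Peptide 2 FRET substrate (2.5 uM) was then added and fluorescence read after 1 h. Seven-point series, up to 25 uM.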
nsP2 cell sec = cell-based CHIKV nsP2 protease inhibition, secondary; 450 compounds, 10% hits; Potency, µM (top dose mostly 51.1 µM), without a hit: at the top dose activity change, negative = inhibition, hits mostly inhibitors; cell-based CHIKV nsP2 protease reporter assay; shares compounds with nsP2pro primary; note: nearly all actives have a fitted effect of over 70% in size
Target sequence (Q8JUX6 220-798 limits assumed): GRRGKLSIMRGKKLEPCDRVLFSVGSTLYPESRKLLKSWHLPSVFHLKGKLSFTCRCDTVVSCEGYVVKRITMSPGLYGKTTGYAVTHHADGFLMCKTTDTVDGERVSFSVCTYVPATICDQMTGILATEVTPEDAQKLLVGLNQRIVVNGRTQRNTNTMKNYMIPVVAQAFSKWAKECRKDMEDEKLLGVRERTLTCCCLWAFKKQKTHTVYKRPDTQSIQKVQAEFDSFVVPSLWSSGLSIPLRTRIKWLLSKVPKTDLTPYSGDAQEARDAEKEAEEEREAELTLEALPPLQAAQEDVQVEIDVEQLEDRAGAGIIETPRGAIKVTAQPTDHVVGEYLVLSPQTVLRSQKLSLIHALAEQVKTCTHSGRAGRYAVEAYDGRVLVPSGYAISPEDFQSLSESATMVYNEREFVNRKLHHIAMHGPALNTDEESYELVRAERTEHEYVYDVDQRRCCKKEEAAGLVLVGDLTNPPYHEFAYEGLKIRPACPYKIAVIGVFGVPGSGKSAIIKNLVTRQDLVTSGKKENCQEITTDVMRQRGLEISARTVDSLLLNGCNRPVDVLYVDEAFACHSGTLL
CHIKV NSP2 FL = inhibits full-length CHIKV NSP2 enzyme | 410 compounds, 39% hits | Potency, µM (series often up to 50.7 µM), for the others: at the top dose activity change, negative = inhibition, hits mostly inhibitors | shares compounds with nsP2pro primary | Full-length CHIKV NSP2 protease enzymatic counterscreen; note: nearly all actives have a fitted effect of over 65% in size
Furin counter = selectivity counter-screen for CHIKV nsP2 protease inhibitors: human furin; shares compounds with nsP2pro primary; Recombinant human furin enzymatic counterscreen, fluorogenic substrate; Potency, µM (titrated, usually from 50.6 µM), without a hit: at the highest dose activity change, negative = inhibition, hits mostly inhibitors; 410 compounds, 6% hits; AID 1964102
nsP2 NS23 pep = blocks CHIKV nsP2 protease cleavage of endogenous NS2/3 peptide | AID 1964103 | Purified CHIKV nsP2 protease, endogenous NS2/3 peptide cleavage | Potency, µM (highest dose often 51 µM), inactives show at the highest dose activity change, negative = inhibition, hits mostly inhibitors | 410 compounds, 34% hits | shares compounds with nsP2pro primary; note: nearly all actives have a fitted effect of over 55% in size
Papain counter = papain protease inhibition, counterscreen for nsP2pro inhibitors; shares compounds with nsP2pro primary; purified papain protease activity, enzymatic inhibition; Potency, µM (doses to about 51 µM), for the others: at the top dose activity change, negative = inhibition, actives largely listed as inhibitors; 410 compounds, 5% hits; AID 1964104
nsP2pro conf qHTS = confirmation of CHIKV nsP2 protease inhibitors. shares compounds with nsP2pro primary. CHIKV nsP2 protease enzymatic activity, qHTS. Potency, µM (doses to about 25.5 µM), for the others: at the top dose activity change, negative = inhibition, hits mostly inhibitors. 410 compounds, 43% hits. AID 1964105; note: nearly all actives have a fitted effect of over 75% in size
HCV NS3 counter = inhibits HCV NS3/4A protease in an nsP2pro selectivity counterscreen. 410 compounds, 20% hits. AID 1964106. Potency, µM (top dose mostly 50.9 µM), usual class: inhibitors. HCV NS3/4A protease biochemical counterscreen. shares compounds with nsP2pro primary; note: nearly all actives have a fitted effect of over 55% in size
The depositor's hits bear a star; i = inactive; ? = inconclusive; [ ] = remark or other dose. Calls come from the whole dose curve. % is set by controls: 0 for no effect and ±100 for the full control effect; potency is the fitted concentration of half-maximal effect.

SMILES	nsP2pro primary	others
CNC(=O)c1cc(C2CC2)nc2onc(C3CCN(C(=O)c4ccc(Cl)nc4)C3)c12 (configuration not stated)	i
Cc1cc(OCCCS(C)(=O)=O)cc(C)c1-c1cccc(COc2ccc(C3=CC(=O)NS3=O)cc2)c1 (configuration not stated)	485%
CN(Cc1ncc[nH]1)c1ncnc2ccc(-c3ccc4c(c3)OCO4)cc12	-4%
CCCNC(=O)N1CCC(Cc2ccc(CCNC(C)=O)cc2)CC1	-11%
C=CCSc1nnc(-c2cccc3ccccc23)o1	2%
c1nc(N2CCC(N3CCCC3)CC2)c2cc(-c3ccc4c(c3)OCO4)ccc2n1	i
Cc1cccc(S(=O)(=O)Nc2cccn3nc(C4CCC4)nc23)c1	17%
Cc1cccc2nc(-c3ccco3)c(Nc3ccc4c(c3)OCO4)n12	55%
Fc1ccc(CN2CCn3c(nnc3-c3ccncc3)C2)cc1	-5%
O=S1(=O)N=C(Oc2ccccc2Br)c2ccccc21	i
COc1cc(NS(=O)(=O)c2cccc([N+](=O)[O-])c2)c2ncccc2c1	107%
C[C@@H]1C[C@@H](O)[C@@]23CO[C@]2(CO)CCC[C@@H]3[C@@]12C[C@@H](c1ccoc1)OC2=O	?	nsP2 cell sec=-6%[33.5 µM];CHIKV NSP2 FL=-1%[33.5 µM];Furin counter=7%[33.5 µM];nsP2 NS23 pep=-5%[33.5 µM];Papain counter=-6%[33.5 µM];nsP2pro conf qHTS=-21%[16.7 µM];HCV NS3 counter=i
Cc1ccccc1-c1noc(-c2cccnc2NCc2ccco2)n1	-28%
C/C(=N\N=C(N)N)c1cc(NC(=O)CCCCCCCCC(=O)Nc2cc(/C(C)=N/N=C(N)N)cc(/C(C)=N/N=C(N)N)c2)cc(/C(C)=N/N=C(N)N)c1	5.6µM*	nsP2 cell sec=71%;CHIKV NSP2 FL=13µM*;Furin counter=12µM*;nsP2 NS23 pep=13µM*;Papain counter=-17%;nsP2pro conf qHTS=6.3µM*;HCV NS3 counter=12µM*
C=C(C)C(=O)O[C@H]1[C@H]2C(=C)C(=O)O[C@@H]2/C=C(\CO)CC/C=C(/C=O)[C@@H]1O	-12%
CN1CCCCCCN(C(=O)c2cccn2C)[C@H]2CCC[C@H]2C1=O	i
O=C(Cc1cccc(Cl)c1)NC1CCN(Cc2ccc(-c3ccsc3)cc2)C1 (configuration not stated)	2%
CC(=O)CCC1C(=O)N(c2ccccc2)N(c2ccccc2)C1=O	5%
COc1ccc2c(C(=O)c3ccc(Cl)cc3)c(C)n(CC(=O)O)c2c1	-18%
O=C(Nc1cnc(N2CCC(N3CCCCC3)CC2)c(C(=O)O)c1)c1ccc(Br)cc1	4µM*	nsP2 cell sec=-2%;CHIKV NSP2 FL=4.1µM*;Furin counter=?;nsP2 NS23 pep=16µM*;Papain counter=-7%;nsP2pro conf qHTS=8µM*;HCV NS3 counter=4.1µM*
COc1cccc(CCC(=O)N2CCCCC2c2nc(-c3ccncc3)n[nH]2)c1 (configuration not stated)	i
Cc1noc(C)c1S(=O)(=O)Nc1cnccc1C(=O)Nc1nc(-c2ccccc2)cs1	3%
N[C@H](CO)C(=O)O	-26%
COc1ccc(N2CC3CCC(C2)N3CC2CCCC2)cc1	-15%[39.2 µM]
CC1(C)CC=C(c2cnc3ccccc3c2)c2cc(C(=O)Nc3ccc(C(=O)O)cc3)ccc21	182%
SMILES	nsP2pro primary	others
COC[C@@H]1OC(=O)/C(=C\N(C)CCCN(C)C)C2=C(O)C(=O)C3=C([C@@H](OC(C)=O)C[C@@]4(C)[C@@H]3CC[C@@H]4O)[C@@]21C	-11%
COc1cc(O)c(C(CC(=O)N2CCCCCC2)c2ccc3c(c2)OCO3)c(OC)c1 (configuration not stated)	-3%[39.2 µM]
CC(C)N1CC(C(=O)NCCc2ccc(Cl)cc2)NC1=O (configuration not stated)	-2%[39.2 µM]
CS(=O)(=O)CCNCc1ccc(-c2ccc3ncnc(Nc4ccc(OCc5cccc(F)c5)c(Cl)c4)c3c2)o1	75%
C=C1C(=O)O[C@@H]2/C=C(/C)CC3C=C(C[C@H](OC(=O)/C(C)=C\C)[C@@H]12)C(=O)O3 (some centres not stated)	-30%
O=C(O)c1ccnc2cc(C(OCCCN3CCCCC3)c3ccccc3Cl)[nH]c12 (configuration not stated)	18%
COc1ccc(-n2nc(C)c([C@@H]3C=C[C@@H](NCc4ccc(C(C)C)cc4)C3)c2C)cc1	-20%[39.2 µM]
COCCNC(=O)c1cc2c(Cl)nc3ccc(C)cc3c2s1	13%
Cn1nnnc1Sc1ncnc2scc(Br)c12	i
C=C(C)C(=O)O[C@H]1C[C@@](C)(O)C2(O)CCC(C)(/C=C3/OC(=O)C(COC)=C31)O2 (some centres not stated)	?	nsP2 cell sec=?;CHIKV NSP2 FL=?;Furin counter=-10%[33.5 µM];nsP2 NS23 pep=?;Papain counter=-9%[33.5 µM];nsP2pro conf qHTS=?;HCV NS3 counter=?
O=C1CCCc2cc(S(=O)(=O)Nc3cnccc3C(=O)Nc3nc(-c4ccccc4)cs3)ccc2N1	i
CCOc1ccc(/C=C(\C#N)C(=O)Nc2sc3c(c2C(=O)OC)C(C(=O)OC)CC3)cc1OC (configuration not stated)	0.85µM*	nsP2 cell sec=-1%;CHIKV NSP2 FL=?;Furin counter=2%;nsP2 NS23 pep=5.8µM*;Papain counter=-4%;nsP2pro conf qHTS=4µM*;HCV NS3 counter=i
Cc1sc(NC(=O)Cc2ccc3c(c2)OCO3)nc1-c1ccc2c(c1)CCN2C(=O)c1ccccc1C(F)(F)F	-7%
Cc1coc2c1C(=O)C(=O)c1c-2ccc2c1CCCC2(C)C	?	nsP2 cell sec=-8%;CHIKV NSP2 FL=12µM*;Furin counter=-15%;nsP2 NS23 pep=?;Papain counter=?;nsP2pro conf qHTS=?;HCV NS3 counter=i
C/C(=N\NC(=O)C(NC(=O)c1ccccc1)c1n[nH]c(=O)c2ccccc12)c1cccc(Br)c1 (configuration not stated)	9.9µM*	nsP2 cell sec=41%;CHIKV NSP2 FL=-2%;Furin counter=-8%;nsP2 NS23 pep=-18%;Papain counter=-15%;nsP2pro conf qHTS=-8%;HCV NS3 counter=i
O=C(Cc1ccccc1)Nc1ccc(S(=O)(=O)Nc2nccs2)cc1	-1%
CCOc1ccccc1NC(=O)C1=C(C)Nc2ncnn2C1c1sccc1C (configuration not stated)	-15%
CCNC(=O)c1ccc(-c2ccc3ncnc(NCc4ccc(C)o4)c3c2)o1	-19%
